Results on twelve compounds are retold here after ChEMBL document CHEMBL4513146, “CO-ADD screening of Karazin Kharkiv National University (Ukraine) compounds”.

One test relates to Staphylococcus aureus. As to conditions: Concentration 32 ug.mL-1;; ASSAY_TEST Inhibition of Bacterial Growth; detection method Absorption (OD600); MEDIA CAMHB; plate type 384well; NBS; CORNING #3640; time 18 hr.
In the next test the test system is Escherichia coli. The note with it: Concentration 32 ug.mL-1;; ASSAY_TEST Inhibition of Bacterial Growth; detection method Absorption (OD600); MEDIA CAMHB; plate type 384well; NBS; CORNING #3640; time 18 hr.

Entries with a potency or affinity are not part of this list.

Regarding `CCOc1ccc(NC(=O)Cn2nc3c(SCc4ccc(Cl)cc4)nccn3c2=O)cc1`, the figures for the Inhibition with Staphylococcus aureus and in the test with Escherichia coli were -1.92% and -9.96%, respectively.
Regarding `COC(=O)c1ccc(NC(=O)Cn2nc3c4cc(-c5ccc(Cl)cc5)nn4ccn3c2=O)cc1`, the Inhibition (as a rule, the drop in the measured response relative to a control, in per cent) with Staphylococcus aureus stood at 1.97%; with Escherichia coli, 4.04%.
On to `COc1ccc(-c2cc3c4nn(CC(=O)Nc5ccc(OC)cc5OC)c(=O)n4ccn3n2)cc1`, for which the Inhibition in the test with Staphylococcus aureus is reported as 6.72%; in the test with Escherichia coli, -3.4%.
With `CCc1ccc(N(Cc2ccccc2)S(=O)(=O)c2cccn3c(C)nnc23)cc1`, the Inhibition with Staphylococcus aureus is recorded as 11.03%; in the test on Escherichia coli, -3.19%.
As to `CCCCn1c(=O)c2sccc2n2c(=O)n(CC(=O)NC(C)CC)nc12` (centres undefined), the Inhibition in the test with Staphylococcus aureus is -5.96%; with Escherichia coli, -9.68%.
Consider `O=C(Cn1nc2c3cc(-c4ccc(F)cc4)nn3ccn2c1=O)N1CCCc2ccccc21`, for which the figures for the Inhibition in the test with Staphylococcus aureus and in the test on Escherichia coli were -1.84% and -5.07%, respectively.
Regarding `CCc1ccccc1Sc1nccn2c(=O)n(CC(=O)Nc3ccc(C)cc3C)nc12`, the Inhibition was 10.48% in the test on Staphylococcus aureus and -10.9% in the test on Escherichia coli.
`O=C(CSc1nnc2c(=O)n(-c3ccc(Br)cc3)ccn12)c1ccc(F)cc1`: the Inhibition is given as 0.43% in the test on Staphylococcus aureus and -3.19% in the test with Escherichia coli.
As for `Cc1cc(C)cc(NC(=O)Cn2nc3ccc(-c4ccc(C)c(C)c4)nn3c2=O)c1`, the Inhibition is 1.36% in the test on Staphylococcus aureus and -7.85% in the test with Escherichia coli.
For `Cc1cc(C)cc(Nc2nc(C)cc3nn(CC(=O)Nc4ccc(F)cc4F)c(=O)n23)c1`, in that order: 11.96% and -0.48%.
Take `Cc1ccc(-c2ccc3nn(Cc4nc(-c5ccc(Cl)cc5)no4)c(=O)n3n2)cc1`: the values for the Inhibition with Staphylococcus aureus and with Escherichia coli were 5.13% and 0.55%, respectively.
Regarding `Cc1cccc(NC(=O)Cn2nc3c4cc(-c5ccc(Cl)cc5)nn4ccn3c2=O)c1C`, the figures for the Inhibition with Staphylococcus aureus and in the test on Escherichia coli were 5.13% and -1.29%, respectively.
